Shown are actives, neighbours in structure and some others; about 11% of the full set was active somewhere.
Pf growth 48h – inhibits P. falciparum growth in the first generation, 48 h. P. falciparum luciferase growth in erythrocytes, 48 h. 310,000 compounds, 5.9% hits. Potency, µM (doses to about 28.7 µM), without a hit: at the top dose activity change, negative = inhibition, hits mostly inhibitors; further: on the % scale 0 is the no-effect control and ±100 the full control effect
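Luminescence readout; reporter = integrated firefly luciferase in P. falciparum. RBC culture at 2% hematocrit, 0.1% parasitemia final, 37 C/5% CO2; decreased signal taken as growth inhibition.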
NS1 inh – blocks influenza NS1 protein function; Potency, µM (series often up to 46.1 µM), without a hit: at the top dose activity, positive = more growth; 270,000 compounds, 0.4% hits; AID 2326; calls by dose curve; further: actives are rising curves; nearly all actives have a fitted effect of over 50% in size
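A cell-based growth assay was used: compounds that relieve NS1-induced slow growth of budding yeast raise OD600. Assay medium was yeast nitrogen base with ammonium sulphate and -URA supplement, pH 6.0, with 2% galactose.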
Vaccinia Venus – vaccinia inhibition (Venus reporter) | Vaccinia virus Venus reporter expression, fluorescence | Potency, µM (series often up to 36.5 µM), for inactives: top-dose activity change, negative = inhibition, usual class: inhibitors | 330,000 compounds, 0.46% hits; calls by dose curve; tested in A549 cells; further: on the % scale 0 is the no-effect control and ±100 the full control effect; nearly all actives have a fitted effect of over 30% in size
Vaccinia mCherry – inhibitors of vaccinia virus infection (mCherry reporter signal); Vaccinia virus mCherry reporter infection, fluorescence; Potency, µM (titrated, usually from 36.5 µM), without a hit: top-dose activity change, negative = inhibition, actives largely listed as inhibitors; 310,000 compounds, 0.63% hits; AID 720579; calls by dose curve; tested in A549 cells; further: on the % scale 0 is the no-effect control and ±100 the full control effect; nearly all actives have a fitted effect of over 35% in size
Pf growth 96h – P. falciparum growth inhibition at 96 hours; P. falciparum luciferase reporter growth, 96 h; Potency, µM (titrated, usually from 28.7 µM), for inactives: top-dose activity change, negative = inhibition, actives largely listed as inhibitors; 320,000 compounds, 6.9% hits; further: on the % scale 0 is the no-effect control and ±100 the full control effect
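Readout is luminescence from an integrated firefly luciferase in P. falciparum. Red cells, 2% hematocrit and 0.05% parasitemia final, were cultured with compound through two parasite generations (96 hours) at 37 C, 5% CO2.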
HCV inhibitor – inhibitors of hepatitis C virus infection; Huh7.5.1 HCVcc-Cre infection, luciferase reporter, 44 h; Potency, µM (titrated, usually from 41.8 µM), inactives show at the highest dose activity change, negative = inhibition, hits mostly inhibitors; 340,000 compounds, 3.4% hits; AID 651820; further: on the % scale 0 is the no-effect control and ±100 the full control effect
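Whole-lifecycle infectious HCVcc-Cre system; cells 1,000/well, compound then virus (~0.5 moi) added 4 h after plating, 44 h culture. Luciferase read 15 sec following 15 min substrate incubation, room temp.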
* hit, by the source's call; [ ] = dose if it differs, or a comment. Unless noted, the call rests on the fitted dose curve; in most records, active means well fitted inhibition curve with a large enough effect; inconclusive means small, poorly fitted or top-dose-only effect, or another doubt; inactive means no such curve, though single readings can be large or run the other way. Potency means the concentration at half of the fitted maximal effect.

What do the screens show for `O=C(NCC1CCCO1)c1ccc(Br)c(S(=O)(=O)N2CCOCC2)c1` (configuration not stated)?
Pf growth 48h: inconclusive; Pf growth 96h: 1.31µM*; HCV inhibitor: 7.8%

How did NC(N)=N/N=C/c1ccc(Cl)c(Cl)c1 do in these assays?
Pf growth 48h: inconclusive; NS1 inh: 4.4%; Vaccinia Venus: -25.0%; Vaccinia mCherry: -23.3%; Pf growth 96h: inconclusive; HCV inhibitor: 1.6%

Results for c1ccc(COc2cccc(-c3cc4nc(NCc5ccc6c(c5)OCO6)ccn4n3)c2)cc1 ?
Vaccinia Venus: -13.5%; Vaccinia mCherry: -28.8%

How did O=C(CN1C2=NCCCN2c2ccccc21)c1ccc([N+](=O)[O-])cc1 do in these assays?
Pf growth 48h: 1.85µM*; NS1 inh: -9.6%; Pf growth 96h: inconclusive; HCV inhibitor: 11.2µM*

Results for Cc1ccc(-c2noc(CCC(=O)NCCCN3CCN(c4cccc(Cl)c4)CC3)n2)cc1 ?
Pf growth 48h: 9.28µM*; NS1 inh: -65.1%; Vaccinia Venus: inconclusive; Pf growth 96h: 40.7%; HCV inhibitor: 11.2µM*

Results for Cc1cc(NC(=O)CSc2n[nH]c(-c3ccccc3Br)n2)no1 ?
Vaccinia Venus: -9.3%; Vaccinia mCherry: inactive; HCV inhibitor: 6.0%

How did COC(=O)Nc1ccc2ccc3c(NC(=O)OC)ccc4ccc1c2c43 do in these assays?
Vaccinia Venus: -19.3%; Vaccinia mCherry: -16.8%; HCV inhibitor: 12.6µM*

How did CCc1nc2c(OCCn3cccc3)cccn2c1N(C=O)Cc1ccc(OC)cc1 do in these assays?
Vaccinia Venus: -2.6%; Vaccinia mCherry: 4.5%

What do the screens show for `CC1CCC(C(C)C)C(OP(=O)(c2ccccc2)C(O)c2ccncc2)C1` (configuration not stated)?
Pf growth 48h: -25.1%; Pf growth 96h: inconclusive; HCV inhibitor: 26.7%

Results for Cc1cc(C)cc(NC(=O)CN2C(=O)COc3ccc(S(=O)(=O)N4CCCC4)cc32)c1 ?
Pf growth 48h: 0.2%; NS1 inh: 14.5%; Pf growth 96h: inconclusive; HCV inhibitor: 36.0%

How did CCCOc1ccc(N2C(=O)CC(SC(=N)N3N=C(c4ccccc4)CC3c3ccccc3)C2=O)cc1 (configuration not stated) do in these assays?
Pf growth 48h: 2.33µM*; Pf growth 96h: -21.6%; HCV inhibitor: inconclusive

How did CCOC(=O)c1cccc(NC(=O)CSc2nnc(-c3ccoc3C)n2CC)c1 do in these assays?
Pf growth 48h: -8.5%; NS1 inh: -10.8%; Vaccinia Venus: -16.1%; Vaccinia mCherry: -8.5%; Pf growth 96h: 13.1µM*; HCV inhibitor: -18.7%

Results for CCn1c(=O)cc(SCC(=O)NCc2ccco2)c2ccccc21 ?
Pf growth 48h: 6.3%; NS1 inh: 1.2%; Pf growth 96h: inconclusive; HCV inhibitor: inconclusive

Results for Cc1nc2ccc(NC(=O)c3ccc(Cl)c(NC(=O)c4cccs4)c3)cc2s1 ?
Pf growth 48h: -2.6%; NS1 inh: 11.2%; Vaccinia Venus: -12.3%; Pf growth 96h: 0.0%; HCV inhibitor: 10µM*

Results for COc1ccc(C(C(=O)NC2CCCC2)N(C(=O)c2snc(-c3ccc(F)cc3)c2N)c2ccc(F)cc2)cc1 (configuration not stated) ?
Pf growth 48h: inconclusive; NS1 inh: 11.7%; Pf growth 96h: -3.5%; HCV inhibitor: inconclusive

Results for CCN1CCN(c2nc3ccccn3c(=O)c2C=O)CC1 ?
Pf growth 48h: 16.0%; NS1 inh: 2.8%; Pf growth 96h: 25.8%; HCV inhibitor: 11.7%

How did C[C@@H]1CN([C@H](C)CO)C(=O)c2cc(Br)cnc2O[C@H]1CN(C)C(=O)Cc1ccncc1 do in these assays?
Vaccinia Venus: 1.26µM*; Vaccinia mCherry: inconclusive
